Bioassay records from PubChem.
Shown is part of a subset that was picked to be rich in hits.
Shiga inhibitor: blocks Shiga toxin action in Vero cells. Vero cells, Shiga toxin protein synthesis inhibition reporter. inhibition, % at 38.7 µM. 9.2% of 290,000 active; in the data active = inhibition mostly above about 28%, no sharp cut-off; inactive = mostly below about 43%; also: 0% is about no effect
CHX counter: counter-screen for Shiga toxin inhibitors: cycloheximide protein synthesis inhibition | cell reporter, cycloheximide protein synthesis inhibition counterscreen | max response, % | 12% of 300,000 active | AID 2314; in the data active = max response mostly above about 13%, no sharp cut-off; inactive = mostly below about 14%; also: read at 38.3 µM for the half of the compounds with a filed dose; 0% is about no effect
NS1 function inh: inhibitors of influenza NS1 protein function; Potency, µM (highest dose often 46.1 µM), without a hit: top-dose activity, positive = more growth; 0.4% of 270,000 active; AID 2326; calls by dose curve; also: potency is read from the fitted curve at half-maximal effect; actives are rising curves; nearly all actives have a fitted effect of over 50% in size
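In this qHTS, NS1 from influenza A is expressed in budding yeast, where it slows growth. Cells are switched from glucose to 2% galactose medium (pH 6.0, -URA), treated with compound, and growth recovery is read at OD600.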
AmpC detergent: AmpC beta-lactamase inhibition with detergent present; P00811; AmpC hydrolysis of nitrocefin, absorbance 480 nm, 0.01% Triton; Potency, µM (titrated, usually from 114 µM), inactives show at the top dose activity change, negative = inhibition, actives largely listed as inhibitors; 0.041% of 370,000 active; AID 485294;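 also: potency is read from the fitted curve at half-maximal effect; 0% = no-compound wells and -100% = no-enzyme wells; nearly all actives have a fitted effect of over 25% in size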
Target sequence (P00811 whole entry, looked up): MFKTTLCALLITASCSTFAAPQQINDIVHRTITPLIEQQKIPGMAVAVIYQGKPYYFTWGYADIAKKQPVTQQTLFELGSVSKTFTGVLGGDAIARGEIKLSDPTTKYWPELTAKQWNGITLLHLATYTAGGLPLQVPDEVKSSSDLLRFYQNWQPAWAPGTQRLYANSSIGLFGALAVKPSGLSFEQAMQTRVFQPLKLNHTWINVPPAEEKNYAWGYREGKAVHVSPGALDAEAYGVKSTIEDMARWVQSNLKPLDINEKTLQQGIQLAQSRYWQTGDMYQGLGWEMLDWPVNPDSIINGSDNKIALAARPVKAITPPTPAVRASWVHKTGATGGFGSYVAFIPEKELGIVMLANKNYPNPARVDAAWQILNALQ
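AmpC (5.3 nM in the dispensed reagent) in 20 mM phosphate pH 7.0 with 0.01% (detergent screen) or 0.0001% Triton X-100 was preincubated with compounds for 15 min at room temperature. Nitrocefin was then added from an 800 uM solution, and hydrolysis was followed at 480 nm.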
AmpC no deterg: blocks E. coli AmpC beta-lactamase in detergent-free assay; AmpC nitrocefin hydrolysis, absorbance 480 nm, 0.0001% Triton; Potency, µM (doses to about 57.1 µM), inactives show top-dose activity change, negative = inhibition, usual class: inhibitors; 0.52% of 330,000 active;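 also: potency is read from the fitted curve at half-maximal effect; plate controls were no compound for no effect and no enzyme for full effect; nearly all actives have a fitted effect of over 20% in size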
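AmpC (5.3 nM in the dispensed reagent) in 20 mM phosphate pH 7.0 with 0.01% (detergent screen) or 0.0001% Triton X-100 was preincubated with compounds for 15 min at room temperature. Nitrocefin was then added from an 800 uM solution, and hydrolysis was followed at 480 nm.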
Starred values were filed as active, the others as inactive; ? = inconclusive; . = no result shown; ! = not confirmed by another sample; [ ] = another dose, or the depositor's remark. Unless noted, calls follow the shape of the dose curve; as a rule, active = well fitted curve in the direction sought with a large enough effect; inconclusive = small, poorly fitted or top-dose-only effect, or another doubt; inactive = no such curve, though single readings can be large; an effect the other way counts as inactive or inconclusive.

SMILES	Shiga inhibitor	CHX counter	NS1 function inh	AmpC detergent	AmpC no deterg
CCOC(=O)c1ccc2c(c1)NCc1cccc(OC)c1O2	99*	53*	-34%	-13%	-27%
Nc1ccc(-c2nc3cc(N)ccc3o2)cc1	38*	38*	-11%	?	-16%
O=C(CNC(=O)c1ccccc1C(=O)O)c1ccccc1	62*	49*	-6%	-8%	-17%
O=C(Nc1ccccc1)C(=O)Nc1cccnc1	53*	32*	-2%	-6%	-11%
Cc1ccccc1Nc1nc(-c2sc(NC(=O)c3ccco3)nc2C)cs1	16	9	?	3%	-27%
CCOC(=O)c1cc2c(ccc3ccccc32)oc1=O	5	2	-37%	2%	1%
Oc1ccc(Cl)cc1N=Nc1ccccc1	37	27*	3%	3%	-4%
O=C(CN(C(=O)c1csnn1)c1ccc(F)c(Cl)c1)NC1CCCCC1	51	30*	-2%	7%	-18%
COc1ccc(/C=N/N2CCOCC2)cc1COc1ccc(F)cc1	25	35*	.	7%	107%
CC(=O)CCCC(NS(=O)(=O)CCC(Cl)(Cl)Cl)c1ccccc1 (configuration not stated)	-7	-1	12%	-7%	-19%
CC1Cc2nc(SCC(=O)N3CCN(c4ccccc4)CC3)n(CCc3ccccc3)c(=O)c2S1 (configuration not stated)	19	7	?	-12%	3.5µM*
CCOC(=O)C1(CCc2ccccc2)CCN(C(=O)c2cnc(C)cn2)CC1	83*	29*	2%	0%	164%
Nc1nccc(-c2cccs2)n1	4	11	.	?	-29%
O=C(N/N=C/C1CC2CCC1C2)c1c[nH]c2ccccc12 (configuration not stated)	40	23*	-1%	5%	-31%
Cc1ccc2sc(-c3ccc(NC(=O)c4cc(-n5cnnc5)ccc4Cl)cc3)nc2c1	134*	62*	13%	-2%	-3%
Cc1ccc(O)c(NC(=O)c2ccco2)c1	56*	36*	-41%	-2%	-13%
O=C(Nc1ccc2nc(C3CC3)n(Cc3ccc(F)cc3)c(=O)c2c1)c1ccco1	46	20	-48%	-10%	-1%
Cc1ccc(NC(=S)NCc2cccs2)cc1	9	31*	-1%	1%	-14%
O=c1c(C/C=C/c2ccccc2)c(O)ccn1CCc1c[nH]c2ccccc12	19	1	26%	-6%	-7%[2.29 µM]
Cc1ccccc1NC(=O)Nc1ccc2c(c1)OCO2	77*	44*	-1%	-8%	-12%
Cc1cc(NC(=O)c2ccc(C#N)cc2)on1	20	11*	1%	0%	-8%
CC(=O)NC1=C(Nc2ccc(N(C)C)cc2)C(=O)c2ccccc2C1=O	116*	46*	7%	?	-9%
Cc1ccc(NC(=O)c2ccc3c(c2)N(CC(=O)NC(C)C)C(=O)C(C)(C)O3)cc1	-13	6	8%	1%	-2%
COc1ccc(CNc2cc(C)ccc2C)c(OC)c1OC	9	1	-7%	0%	25%
O=c1c(Cl)c(NCCO)cnn1-c1cccc(Cl)c1	51*	23*	.	-4%	-12%
SMILES	Shiga inhibitor	CHX counter	NS1 function inh	AmpC detergent	AmpC no deterg
COc1ccc(C2/C(=C(\O)c3ccc4c(c3)OCCO4)C(=O)C(=O)N2CCCn2ccnc2)cc1 (configuration not stated)	28	18	-15%	-2%	-5%
CCOC(=O)c1c(C)[nH]c(C(=O)COC(=O)CNC(=O)c2ccc(Br)cc2)c1C	-5	-1	2%	-6%	-9%
Cc1ccc(CCNC(=O)C2CCN(Cc3nc(-c4ccccc4C)oc3C)CC2)cc1	.	.	.	-7%	.
CNc1cnn(-c2ccccc2)c(=O)c1Cl	37	-3	7%	-9%	-19%
CCCc1nn(C)c(C(=O)Nc2ccc(CC)cc2)c1Cl	35*	17	-8%	?	2%
O=C(NCc1ccccn1)c1c(Cl)cccc1Cl	3	0	-46%	-6%	-7%
CCOC(=O)C(C)Sc1ncc(-c2ccccc2)cn1 (configuration not stated)	70*	58*	.	?	-6%
O=C(CCNC(=O)c1ccc(Br)cc1)NCC1COc2ccccc2O1 (configuration not stated)	71*	23*	-27%	1%	38%
CC(C)Oc1cccc(C(=O)C2CCCN(Cc3cnc(N4CCOCC4)s3)C2)c1 (configuration not stated)	-26	2	2%	-2%	159%
Cc1[nH]c2ccccc2c1C(=O)/C=C\c1ccccc1Cl	24*	36*	3%	-12%	-20%
O=C(c1ccc(F)cc1)N1CCC(c2nc(-c3ccc(S(=O)(=O)N4CCCC4)cc3)no2)CC1	.	.	.	17%	.
COc1ccc(OC)c(/C=N/NC(=O)c2cnccn2)c1	69*	9	-3%	-5%	-8%
COCCCNC(=O)c1c(N)n(/N=C/c2cccnc2)c2nc3ccccc3nc12	33	-1	9%	?	5%
O=C(O)[C@H](Cc1ccccc1)N1C(=O)c2ccccc2C1=O	.	.	1%	.	.
Cc1ccccc1/C=N\NC(=O)c1csnn1	112*	60*	-37%	-8%	-9%
Cc1ccc(-c2nc(CS(=O)(=O)CC(=O)N3CCc4ccccc4C3)c(C)o2)cc1	1	-2	-82%	?	40µM*
CCOc1ccccc1NC(=O)Nc1ccc2c(c1)CCC2	54*	39*	-3%	3%	-35%
NS(=O)(=O)c1ccc(CCNC(=O)COC(=O)/C=C/c2ccccc2Cl)cc1	14	1	.	-1%	-10%
O=c1c2cc3c(=O)n(-c4ccccc4O)c(=O)c3cc2c(=O)n1-c1ccccc1O	106*	27*	-3%	-7%	-20%
CN1C(=O)c2ccc(NC(=O)c3cccc(N4C(=O)CCC4=O)c3)cc2C1=O	24	-1	0%	4%	-7%[2.29 µM]
O=C(NCCN1CCc2ccccc2C1)Nc1ccc([N+](=O)[O-])cc1	-11	6	-1%	0%	-31%
COc1ccc(CN2CCCC(N3CCN(c4ccc(OC)cc4)CC3)C2)cc1 (configuration not stated)	1	-2	7%	?	-1%
CC(C)CN1CCC(=O)N(CCSc2ccc(Br)cc2)CC1	53*!	25	-4%	-2%	116%
Cc1ccc(-n2nnnc2CNC(=O)c2ccc3c(c2)OCO3)cc1C	16	-4	-6%	-1%	-10%
O=c1c2c3c(sc2nc(NCCO)n1Cc1ccco1)CCCCC3	19	14*	-16%	-13%	74%
COc1ccc(N=Cc2nc(-c3ccco3)oc2O)cc1	102*	51*	-1%[9.22 µM]	0%	-27%
O=C(O)c1ccccc1OCC1CCCO1 (configuration not stated)	21	7	4%	1%	3%
O=C(NCc1ccccc1)c1c[nH]c2ccc(S(=O)(=O)Nc3ccc4c(c3)OCCO4)cc2c1=O	49*	12	5%	-7%	-25%
